One sequence from publication PMC7862700, “An all-to-all approach to the identification of sequence-specific readers for epigenetic DNA modifications on cytosine” can be followed below.

Common to all, as to experiment: DAPPL (digital affinity profiling via proximity ligation, sequencing); 10 mM Tris-HCl pH 7.5, 50 mM NaCl, 1 mM DTT, 4% glycerol, room temperature, 30 min; GST-TFs on glutathione beads, 16-mer random dsDNA library, 0.1% formaldehyde crosslink after washing; high values mean tight binding
Holding throughout (conditions): protein: recombinant; tags: N-terminal GST; dsDNA, one strand shown

The target of one experiment is T1, FLI1 (Homo sapiens, UniProt Q01543 1-452).
T1 sequence: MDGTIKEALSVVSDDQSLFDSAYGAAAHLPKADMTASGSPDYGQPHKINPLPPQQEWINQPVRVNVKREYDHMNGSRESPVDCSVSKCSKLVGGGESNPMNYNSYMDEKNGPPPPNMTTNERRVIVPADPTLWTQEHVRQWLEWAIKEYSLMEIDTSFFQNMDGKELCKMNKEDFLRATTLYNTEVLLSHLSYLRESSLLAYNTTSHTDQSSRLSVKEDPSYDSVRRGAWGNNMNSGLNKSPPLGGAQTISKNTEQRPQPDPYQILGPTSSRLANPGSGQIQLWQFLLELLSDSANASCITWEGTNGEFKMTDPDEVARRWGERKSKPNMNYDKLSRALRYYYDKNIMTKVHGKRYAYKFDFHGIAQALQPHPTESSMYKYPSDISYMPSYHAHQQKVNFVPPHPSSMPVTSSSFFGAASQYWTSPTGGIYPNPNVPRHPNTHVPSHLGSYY
The gist of the method: (§1)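 Human transcription factors were made in yeast as GST fusions, captured on glutathione beads and barcoded with DNA. With a tag-only sample included, the pool was incubated with 200 nmole of a random double-stranded 16-mer DNA library in Tris/NaCl/DTT/glycerol buffer at room temperature for 30 min, then crosslinked with 0.1% formaldehyde after washing, ligated by proximity, amplified and sequenced. For binding signal, each hexamer's read frequency for a factor is divided by its frequency for the tag-only sample.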

For a further experiment, the target named is T2, ELK1 (Homo sapiens, UniProt P19419 1-428).
T2 sequence: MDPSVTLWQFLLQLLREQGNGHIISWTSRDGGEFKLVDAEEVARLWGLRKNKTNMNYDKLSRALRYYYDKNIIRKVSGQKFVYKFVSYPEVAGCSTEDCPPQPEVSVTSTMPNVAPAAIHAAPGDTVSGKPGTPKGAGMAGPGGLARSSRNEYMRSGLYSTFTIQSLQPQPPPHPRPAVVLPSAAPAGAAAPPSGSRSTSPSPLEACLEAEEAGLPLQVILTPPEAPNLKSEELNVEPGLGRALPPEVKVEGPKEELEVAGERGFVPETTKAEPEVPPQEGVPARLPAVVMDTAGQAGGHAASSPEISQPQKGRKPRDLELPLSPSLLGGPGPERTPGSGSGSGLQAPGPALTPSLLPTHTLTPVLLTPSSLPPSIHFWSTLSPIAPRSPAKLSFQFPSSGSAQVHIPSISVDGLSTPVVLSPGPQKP
The gist of the method:
as §1

In the next experiment the target is T3, GABPA (Homo sapiens, UniProt Q06546 1-454).
T3 sequence: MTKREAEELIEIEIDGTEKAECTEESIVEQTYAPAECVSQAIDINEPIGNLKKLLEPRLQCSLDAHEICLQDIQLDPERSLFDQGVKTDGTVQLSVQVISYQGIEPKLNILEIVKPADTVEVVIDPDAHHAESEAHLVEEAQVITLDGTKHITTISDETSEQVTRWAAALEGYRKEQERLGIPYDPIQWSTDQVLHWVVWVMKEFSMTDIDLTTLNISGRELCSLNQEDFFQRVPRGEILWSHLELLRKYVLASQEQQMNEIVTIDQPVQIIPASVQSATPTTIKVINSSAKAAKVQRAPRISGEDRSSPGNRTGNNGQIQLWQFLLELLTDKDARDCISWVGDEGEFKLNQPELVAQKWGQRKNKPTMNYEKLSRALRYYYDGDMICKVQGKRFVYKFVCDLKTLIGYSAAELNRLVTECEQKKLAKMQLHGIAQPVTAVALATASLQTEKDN
The gist of the method: as §1

For a further experiment, the target named is T4, ERG (Homo sapiens, UniProt P11308 1-479).
T4 sequence: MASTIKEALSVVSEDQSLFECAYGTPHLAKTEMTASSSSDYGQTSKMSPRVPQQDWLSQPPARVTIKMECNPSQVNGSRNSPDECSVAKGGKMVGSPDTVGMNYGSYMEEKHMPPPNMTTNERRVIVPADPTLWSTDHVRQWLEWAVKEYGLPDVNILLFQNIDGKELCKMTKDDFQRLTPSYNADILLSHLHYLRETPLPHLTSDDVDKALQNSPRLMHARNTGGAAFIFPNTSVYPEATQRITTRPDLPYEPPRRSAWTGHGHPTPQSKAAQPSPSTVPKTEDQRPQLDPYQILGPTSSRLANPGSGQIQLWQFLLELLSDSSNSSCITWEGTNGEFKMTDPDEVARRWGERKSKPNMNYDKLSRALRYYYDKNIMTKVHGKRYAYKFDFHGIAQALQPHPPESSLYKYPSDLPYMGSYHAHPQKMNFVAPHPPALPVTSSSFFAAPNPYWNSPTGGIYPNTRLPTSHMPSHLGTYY
Put shortly:
as §1

The target in the next experiment is ELF1 (Homo sapiens, UniProt P32519 1-619). The gist of the method: as §1
In the next experiment the target is T5, EHF (Homo sapiens, UniProt Q9NZC4 1-300).
T5 sequence: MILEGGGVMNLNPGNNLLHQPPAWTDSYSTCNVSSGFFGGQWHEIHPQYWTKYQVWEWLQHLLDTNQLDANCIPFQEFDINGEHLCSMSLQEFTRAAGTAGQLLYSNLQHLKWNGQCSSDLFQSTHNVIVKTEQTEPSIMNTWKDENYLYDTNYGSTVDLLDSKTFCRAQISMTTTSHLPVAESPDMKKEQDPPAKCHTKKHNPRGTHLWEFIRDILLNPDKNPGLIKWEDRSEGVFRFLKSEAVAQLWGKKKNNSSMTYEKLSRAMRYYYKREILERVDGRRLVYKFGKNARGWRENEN
Put shortly:
as §1

A further experiment concerns the target SPI1 (Homo sapiens, UniProt P17947 1-270). Put shortly:
as §1

The target in a further experiment is SPIB (Homo sapiens, UniProt Q01892 1-262). Put shortly: as §1
A further experiment concerns the target T6, ELK3 (Homo sapiens, UniProt P41970 1-407).
T6 sequence: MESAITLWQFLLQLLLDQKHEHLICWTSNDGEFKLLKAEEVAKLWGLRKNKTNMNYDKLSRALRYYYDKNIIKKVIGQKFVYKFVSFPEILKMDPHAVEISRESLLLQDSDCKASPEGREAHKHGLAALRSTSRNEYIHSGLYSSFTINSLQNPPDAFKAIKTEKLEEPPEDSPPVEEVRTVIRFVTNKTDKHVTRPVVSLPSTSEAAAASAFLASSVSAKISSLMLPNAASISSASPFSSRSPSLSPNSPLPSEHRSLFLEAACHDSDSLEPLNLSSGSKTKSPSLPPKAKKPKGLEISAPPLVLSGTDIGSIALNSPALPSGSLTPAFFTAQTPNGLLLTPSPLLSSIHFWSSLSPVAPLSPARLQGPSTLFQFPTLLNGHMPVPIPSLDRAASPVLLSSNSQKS
The gist of the method: as §1

In a further experiment the target is T7, FEV (Homo sapiens, UniProt Q99581 1-238).
T7 sequence: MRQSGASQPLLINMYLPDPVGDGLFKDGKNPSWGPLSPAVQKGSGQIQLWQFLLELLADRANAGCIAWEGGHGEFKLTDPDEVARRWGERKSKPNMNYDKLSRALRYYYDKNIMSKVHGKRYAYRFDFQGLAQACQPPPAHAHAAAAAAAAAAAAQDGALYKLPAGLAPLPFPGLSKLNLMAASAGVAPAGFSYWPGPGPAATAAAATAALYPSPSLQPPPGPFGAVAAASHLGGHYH
The gist of the method:
as §1

Another experiment has as its target ETV5 (Homo sapiens, UniProt P41161 1-510). Put shortly: as §1
For another experiment, the target named is T8, SPIC (Homo sapiens, UniProt Q8N5J4 1-248).
T8 sequence: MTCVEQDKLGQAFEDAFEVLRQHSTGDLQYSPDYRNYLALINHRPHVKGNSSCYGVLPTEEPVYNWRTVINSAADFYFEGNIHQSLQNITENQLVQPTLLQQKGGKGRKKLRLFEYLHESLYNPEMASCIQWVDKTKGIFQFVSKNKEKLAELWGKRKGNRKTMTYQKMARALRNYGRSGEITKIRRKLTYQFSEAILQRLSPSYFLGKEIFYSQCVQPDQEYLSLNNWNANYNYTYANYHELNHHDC
Put shortly: as §1

For another experiment, the target named is ELF4 (Homo sapiens, UniProt Q99607 1-663). Put shortly:
as §1

For the next experiment, the target named is T9, ELK4 (Homo sapiens, UniProt P28324-2 1-405).
T9 sequence: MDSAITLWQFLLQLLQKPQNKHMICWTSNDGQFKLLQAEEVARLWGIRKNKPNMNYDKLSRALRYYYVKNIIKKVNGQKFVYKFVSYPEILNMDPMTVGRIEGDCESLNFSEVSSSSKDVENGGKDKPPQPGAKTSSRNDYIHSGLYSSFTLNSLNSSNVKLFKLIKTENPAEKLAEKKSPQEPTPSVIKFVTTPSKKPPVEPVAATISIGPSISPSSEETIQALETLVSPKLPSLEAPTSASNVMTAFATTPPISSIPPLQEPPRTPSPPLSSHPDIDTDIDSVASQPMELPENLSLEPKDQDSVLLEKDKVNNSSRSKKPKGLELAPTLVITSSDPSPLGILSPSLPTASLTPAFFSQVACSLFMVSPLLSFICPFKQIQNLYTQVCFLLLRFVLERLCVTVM
The gist of the method:
as §1

Another experiment concerns the target T10, ETV2 (Homo sapiens, UniProt O00321 1-342).
T10 sequence: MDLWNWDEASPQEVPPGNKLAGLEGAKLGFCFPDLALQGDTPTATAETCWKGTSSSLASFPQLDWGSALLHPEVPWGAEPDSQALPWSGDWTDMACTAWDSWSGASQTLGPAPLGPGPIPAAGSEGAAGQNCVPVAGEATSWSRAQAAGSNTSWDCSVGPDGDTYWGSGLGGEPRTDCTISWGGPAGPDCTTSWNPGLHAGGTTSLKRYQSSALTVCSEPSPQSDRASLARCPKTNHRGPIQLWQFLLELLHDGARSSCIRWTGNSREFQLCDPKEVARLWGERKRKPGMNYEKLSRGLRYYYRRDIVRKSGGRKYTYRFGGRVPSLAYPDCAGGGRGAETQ
Put shortly: as §1

Another experiment deals with ETV1 (Homo sapiens, UniProt P50549 1-477). Put shortly:
as §1

Chain of ELF1 (P32519 whole entry): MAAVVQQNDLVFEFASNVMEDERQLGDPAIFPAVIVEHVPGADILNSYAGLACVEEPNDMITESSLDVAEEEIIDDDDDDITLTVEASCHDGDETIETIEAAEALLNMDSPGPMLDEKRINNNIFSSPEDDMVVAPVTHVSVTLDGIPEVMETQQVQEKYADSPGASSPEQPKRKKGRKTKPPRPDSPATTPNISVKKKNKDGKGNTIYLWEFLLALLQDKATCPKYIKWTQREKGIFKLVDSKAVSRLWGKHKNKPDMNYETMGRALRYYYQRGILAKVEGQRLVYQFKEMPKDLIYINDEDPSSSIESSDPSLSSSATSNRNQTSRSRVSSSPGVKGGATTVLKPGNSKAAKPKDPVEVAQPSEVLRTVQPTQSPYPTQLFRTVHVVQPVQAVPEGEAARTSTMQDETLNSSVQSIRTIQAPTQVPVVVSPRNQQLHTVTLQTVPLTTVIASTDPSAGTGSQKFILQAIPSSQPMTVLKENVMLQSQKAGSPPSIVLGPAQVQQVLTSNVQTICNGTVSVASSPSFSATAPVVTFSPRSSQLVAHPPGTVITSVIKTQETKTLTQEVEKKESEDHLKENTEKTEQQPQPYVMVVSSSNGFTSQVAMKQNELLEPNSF
Chain of ETV1 (P50549 whole entry): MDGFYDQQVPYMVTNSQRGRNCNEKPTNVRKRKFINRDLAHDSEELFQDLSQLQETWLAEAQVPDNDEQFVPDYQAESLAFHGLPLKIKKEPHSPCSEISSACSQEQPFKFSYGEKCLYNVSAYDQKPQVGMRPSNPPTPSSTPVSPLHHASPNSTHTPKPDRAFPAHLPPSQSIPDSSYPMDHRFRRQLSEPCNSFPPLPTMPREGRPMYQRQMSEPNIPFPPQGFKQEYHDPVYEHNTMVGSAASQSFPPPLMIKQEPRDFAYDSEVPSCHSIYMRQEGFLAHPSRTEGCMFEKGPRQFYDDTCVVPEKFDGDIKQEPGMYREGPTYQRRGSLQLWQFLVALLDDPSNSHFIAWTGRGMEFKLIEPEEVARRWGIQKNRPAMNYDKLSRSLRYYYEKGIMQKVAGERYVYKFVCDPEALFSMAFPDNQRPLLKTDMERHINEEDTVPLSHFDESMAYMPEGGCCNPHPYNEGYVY
Chain of ELF4 (Q99607 whole entry): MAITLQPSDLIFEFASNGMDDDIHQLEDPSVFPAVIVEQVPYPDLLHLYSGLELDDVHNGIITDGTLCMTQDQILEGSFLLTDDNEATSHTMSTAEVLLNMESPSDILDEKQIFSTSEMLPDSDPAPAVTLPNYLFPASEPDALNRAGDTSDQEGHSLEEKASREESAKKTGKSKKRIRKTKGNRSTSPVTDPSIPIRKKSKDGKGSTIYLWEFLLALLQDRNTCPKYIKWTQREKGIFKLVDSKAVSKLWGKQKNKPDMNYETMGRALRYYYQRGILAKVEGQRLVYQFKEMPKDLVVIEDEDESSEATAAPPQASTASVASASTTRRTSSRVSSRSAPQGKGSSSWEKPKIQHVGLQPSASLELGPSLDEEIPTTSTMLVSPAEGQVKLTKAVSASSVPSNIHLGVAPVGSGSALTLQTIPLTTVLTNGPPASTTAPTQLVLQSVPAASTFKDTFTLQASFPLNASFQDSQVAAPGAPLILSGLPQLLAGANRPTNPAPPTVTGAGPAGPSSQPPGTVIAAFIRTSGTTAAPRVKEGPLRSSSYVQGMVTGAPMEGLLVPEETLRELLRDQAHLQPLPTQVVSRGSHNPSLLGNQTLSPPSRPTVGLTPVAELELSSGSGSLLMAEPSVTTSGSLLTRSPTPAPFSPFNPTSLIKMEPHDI
Chain of ETV5 (P41161 whole entry): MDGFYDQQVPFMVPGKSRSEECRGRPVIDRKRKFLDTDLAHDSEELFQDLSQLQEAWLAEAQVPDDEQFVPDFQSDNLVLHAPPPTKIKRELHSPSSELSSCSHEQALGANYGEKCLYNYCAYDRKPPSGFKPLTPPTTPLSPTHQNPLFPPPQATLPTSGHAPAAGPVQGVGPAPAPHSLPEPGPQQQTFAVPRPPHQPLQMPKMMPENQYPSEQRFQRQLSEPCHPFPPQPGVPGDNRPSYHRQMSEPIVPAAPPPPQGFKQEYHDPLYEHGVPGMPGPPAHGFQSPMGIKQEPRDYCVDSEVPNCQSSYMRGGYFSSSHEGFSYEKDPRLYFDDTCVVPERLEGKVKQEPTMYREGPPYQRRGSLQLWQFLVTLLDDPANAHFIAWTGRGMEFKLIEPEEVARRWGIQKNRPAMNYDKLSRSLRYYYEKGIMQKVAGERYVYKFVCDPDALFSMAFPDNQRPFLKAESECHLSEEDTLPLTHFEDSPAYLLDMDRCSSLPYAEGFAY
Chain of SPIB (Q01892 whole entry): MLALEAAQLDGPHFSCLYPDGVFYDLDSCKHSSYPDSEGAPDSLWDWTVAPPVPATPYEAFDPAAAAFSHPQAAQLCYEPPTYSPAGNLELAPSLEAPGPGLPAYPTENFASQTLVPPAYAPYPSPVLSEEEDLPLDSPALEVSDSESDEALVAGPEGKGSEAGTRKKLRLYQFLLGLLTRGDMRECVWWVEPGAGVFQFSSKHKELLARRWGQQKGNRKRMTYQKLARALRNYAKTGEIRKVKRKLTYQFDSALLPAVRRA

In the case of ACGCAC, the binding signal with FLI1 is 1.06 fold enrichment (6-mer frequency, TF over GST control); in the experiment with ELK1, 1.09 fold enrichment (6-mer frequency, TF over GST control); with GABPA, 1.04 fold enrichment (6-mer frequency, TF over GST control); with ERG, 1.02 fold enrichment (6-mer frequency, TF over GST control); with ELF1, 1.06 fold enrichment (6-mer frequency, TF over GST control); with EHF, 1.03 fold enrichment (6-mer frequency, TF over GST control). The binding signal in the experiment with SPI1 was 1.03 fold enrichment (6-mer frequency, TF over GST control); in the experiment with SPIB, 1.07 fold enrichment (6-mer frequency, TF over GST control); with ELK3, 1.09 fold enrichment (6-mer frequency, TF over GST control); with FEV it was 1.05 fold enrichment (6-mer frequency, TF over GST control); in the experiment with ETV5, 1.09 fold enrichment (6-mer frequency, TF over GST control); in the experiment with SPIC, 1.01 fold enrichment (6-mer frequency, TF over GST control). In addition, the binding signal with ELF4 was 1.05 fold enrichment (6-mer frequency, TF over GST control); in the experiment with ELK4, 1.06 fold enrichment (6-mer frequency, TF over GST control); in the experiment with ETV2 it was 1.22 fold enrichment (6-mer frequency, TF over GST control); with ETV1, 1.1 fold enrichment (6-mer frequency, TF over GST control).
